Here are results for 58 compounds from PubChem BioAssay AID1117361 (Southern Research Institute, 2015).

Out of some 3,600 compounds screened, about 900 (25%) were called active. No rule for the calls is given here. Only a sample is shown. Measured potencies and affinities stand elsewhere.

What is called inhibition is the drop in the measured response relative to a control, in per cent.

This experiment concerns the target Protein Tat (Human immunodeficiency virus type 1 group M subtype B (isolate HXB2)) (UniProt P04608). Nature of the experiment: HIV-1 Tat–TAR interaction blockers – biochemical, fluorescence polarization, FAM-labeled TAR RNA, counter-screen for Vif-APOBEC3G degradation inhibitor project, dose response (AID 1117361). The conditions noted are these: Tat-TAR RNA binding; series mostly up to 100 µM; inhibition: at the top concentration.
For the compound `Cc1ccc(NCc2nnc(SCC(=O)N(Cc3ccccc3)C(C)(C)C)o2)c(C)c1`, the “inhibition” value was 3.38% (inactive).
On to `CNC(=O)C(=O)N/N=C/c1cccnc1`, for which the “inhibition” value is 13.2% (inactive).
Still for that read-out and setting: the value for `O=C(CN(C(=O)c1cc2c(s1)CCC2)C1CCCC1)NCc1cccs1` was 8.11% (inactive); that for `CCCc1nc2ccccc2c(=O)n1NC(=O)c1c(O)c2cccc3c2n(c1=O)CCC3` was 3.38% (inactive).
Turning to `COC(=O)Cc1cc(=O)[nH]c(/N=C(\N)Nc2ccc(C)cc2)n1`, the outcome was inactive.
The same measure, in the same setting: the result for `O=C(N/N=C\c1ccc(Cl)cc1)C1=NOC2COC3(CCN(c4ccc([N+](=O)[O-])cc4)CC3)OCC12` (stereo not drawn) reads “inactive”.
Consider `CCC(C)N1CC23C=CC(O2)C(C(=O)OC)C3C1=O` (stereo not drawn), for which the “inhibition” value was 2.7% (inactive).
The same measure, in the same setting: the result for `COCC(=O)Nc1sc2c(c1C(=O)OC)C(C(=O)OC)CC2` (stereo not drawn) reads 12.8% (inactive); that for `CCOC(=O)C1=C(Cc2ccc(Cl)cc2)C(=O)c2ccccc2C1=O`, 2.34% (inactive).
Turning to `CCOC(=O)c1c2c(n(Cc3ccccc3)c1C)C(=O)C(=O)c1ccccc1-2`, the call was inactive.
Same read-out and setting: the value for `COc1c(F)c(F)c(C(=O)Nc2ccccc2N2CCN(C(C)=O)CC2)c(F)c1F` was “inactive”; that for `O=C(Nc1ccccc1N1CCCCC1)c1ccccc1F` was “inactive”.
As for `COc1ccc(S(=O)(=O)N(C(C)=O)c2ccc3oc(=O)sc3c2)cc1`, the “inhibition” value is 25.9% (inactive).
On the same count and under the same terms, the value for `O=C1C(Cl)=C(Oc2ccccc2)C(=O)c2ccccc21` was 7.01% (inactive).
Turning to `CC(OC(=O)c1cccc(O)c1)C(=O)N(C)Cc1ccccc1` (stereo not drawn), the compound was called inactive.
With `CC(=O)Nc1ccc(NC(=O)c2sc3nc4c(c(-c5ccc(C)cc5)c3c2N)CCC4)cc1`, the “inhibition” value was 11.5% (inactive).
As to `CSc1ncccc1C(=O)NCc1nnc2ccccn12`, the outcome was inactive.
Take `O=C(Cn1c(NCCO)nc2ccccc21)NCC(F)(F)F`: the compound was called inactive.
For `O=C(CSc1nnc(CN2CCCCC2)n1-c1ccccc1)c1ccc2c(c1)OCO2`, the “inhibition” value is 0.68% (inactive).
The same measure, in the same setting: the value for `CC(NC(=O)c1ccco1)C(=O)N1CCc2ccccc2C1` (stereo not drawn) was 11.5% (inactive); that for `O=C(CN(C1CCCCC1)C1CCCCC1)N1CCc2ccccc2C1` was 5.41% (inactive).
`Cc1ccc([C@H]2C(C(=O)O)=CC[C@@H](c3cccc(Cl)c3)N2S(=O)(=O)c2ccc(C)cc2)cc1`: the call was inactive.
Take `COc1ccccc1-n1nnnc1SCC(=O)Nc1cc(C)on1`: the “inhibition” value is 1.35% (inactive).
Still for that read-out and setting: the result for `O=c1cc2oc3cc(O)c(O)cc3c(-c3ccccc3O)c-2cc1O` reads 10.3% (inactive).
On the same count and under the same terms, the value for `OC(CN1CCCCC1)CN1CCCCC1` was 9.46% (inactive).
With `CS(=O)(=O)N(CC(=O)N1CCN(Cc2ccccc2)CC1)c1ccc2c(c1)OCCO2`, the result was inactive.
As for `CSCCC(CO)NC(=O)OCc1ccccc1` (stereo not drawn), the “inhibition” value is 2.7% (inactive).
Still for that read-out and setting: the result for `C[C@H](NC(=O)OCc1ccccc1)C(=O)NNC(=O)[C@H](C)NC(=O)OCc1ccccc1` reads 16.5% (inactive).
Take `O=C(Nc1nnc(C2CC2)o1)c1ccc(S(=O)(=O)N2CCCc3ccccc32)cc1`: the outcome was inactive.
Take `Cc1ccc(N2CC(NC(=O)N3CCN(C(=O)c4ccco4)CC3)CC2=O)cc1` (stereo not drawn): the “inhibition” value is 6.35% (inactive).
The same measure, in the same setting: the value for `CSc1ccc(C2Nc3ccccc3-c3cc(C)nn32)cc1` (stereo not drawn) was 2.05% (inactive); that for `COc1ccc(S(=O)(=O)Nc2ccc3c(c2)OCO3)cc1C` was 4.77% (inactive).
With `O=S(=O)(Nc1ccc2c(c1)OCCO2)c1cnc[nH]1`, the outcome was inactive.
As to `O=C(CCc1ccc(S(=O)(=O)NCCc2ccccc2)cc1)Nc1ccc2c(c1)OCO2`, the “inhibition” value is 1.36% (inactive).
For the compound `O=C(Nc1ccc2c(c1)OCO2)c1cccc(S(=O)(=O)N2CCCC2)c1`, the outcome was inactive.
For the compound `CS(=O)(=O)N1CCCCC1CCN1CCCCC1` (stereo not drawn), the “inhibition” value was 3.67% (inactive).
As for `CC1(C)CC(=O)C(C2NCCc3ccccc32)=C(O)C1` (stereo not drawn), the result was inactive.
Still for that read-out and setting: the value for `CCN(CC)CC(=O)Nc1nn(-c2ccccc2)nc1C(N)=O` was “inactive”.
Still for that read-out and setting: the value for `Cc1ccc(S(=O)(=O)n2cnc3ccccc32)c(C)c1` was “inactive”.
On to `CCCCNC(=O)c1c(O)c2cccc3c2n(c1=O)CCC3`, for which the “inhibition” value was 5.41% (inactive).
Regarding `N#CC1(c2ccc(NC(=O)c3ccccc3F)cc2)CCCC1`, the outcome was inactive.
Regarding `CCCCCn1c(CN2CCN(c3cc(Cl)ccc3C)CC2)nc2c1c(=O)[nH]c(=O)n2C`, the “inhibition” value is 0.68% (inactive).
As for `CCOc1c(OC)cccc1C1CC(=O)Nc2cc3c(cc21)OCCO3` (stereo not drawn), the result was inactive.
`CCc1ccccc1N(CC)C(=O)CCc1nc(-c2ccc(C)cc2)no1`: the “inhibition” value was 0.68% (inactive).
`NS(=O)(=O)c1ccc(NC(=O)COC(=O)CC2Sc3ccccc3NC2=O)cc1` (stereo not drawn): the outcome was inactive.
Take `COc1cc(C(C2C(=O)CC(C)(C)CC2=O)C2C(=O)CC(C)(C)CC2=O)cc(OC)c1OC`: the “inhibition” value was 6.35% (inactive).
Regarding `O=C(Nc1cc(Cl)ccc1Oc1ccccc1)c1cnccn1`, the “inhibition” value is 1.36% (inactive).
Same read-out and setting: the value for `Cc1cn(C2CCCCO2)c(=O)[nH]c1=O` (stereo not drawn) was 3.67% (inactive); that for `CN(C)NC1CCS(=O)(=O)C1` (stereo not drawn) was 27% (inactive); that for `Cn1nnnc1SCC(=O)NCc1ccco1` was 22.3% (inactive).
In the case of `O=C(Cn1cnc2c(nnn2Cc2ccc(F)cc2)c1=O)NCc1ccco1`, the “inhibition” value is 6.82% (inactive).
Regarding `COc1ccc2c(c1OC)C(=O)OC2Nc1nc(-c2cc3cc([N+](=O)[O-])ccc3oc2=O)cs1` (stereo not drawn), the outcome was inactive.
With `CCOc1ccc(CCNC(=O)C2CC(C)=CCC2C(=O)O)cc1OCC` (stereo not drawn), the “inhibition” value is 1.67% (inactive).
As for `CCC(Sc1nc2cc(OC)c(OC)cc2c(=O)n1Cc1ccco1)C(=O)NCCOC` (stereo not drawn), the “inhibition” value is 1.36% (inactive).
Regarding `COc1ccc2c(=O)c3c(=O)n(-c4ccc(C)cc4)c(-c4ccccc4)nc3oc2c1`, the compound was classed as inactive.
Regarding `CCN1/C(=C(\O)c2ccccc2)C(=O)c2ccccc2S1(=O)=O`, the “inhibition” value was 6.08% (inactive).
With `COc1ccc(C2C(C#N)=C(N)Oc3n[nH]c(C)c32)cc1Cn1nnc2ccccc21` (stereo not drawn), the result was inactive.
Consider `NC(=O)C1CCN(C(=O)C23CC4CC(CC(C4)C2)C3)CC1`, for which the “inhibition” value was 2.05% (inactive).
